# Assay outcomes from PubChem.
# L3MBTL1 block: L3MBTL1 (human) inhibition; AID 485360; Potency, µM (titrated, usually from 57.1 µM), inactives show at the top dose activity, negative = inhibition, usual class: inhibitors; AlphaScreen L3MBTL1–H3K9me1 peptide binding; 230,000 tested, 0.66% active; Q9Y468; further: on the % scale 0 is the no-effect control and ±100 the full control effect; nearly all actives have a fitted effect of over 60% in size
#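 Read-out is AlphaScreen signal from streptavidin donor and nickel chelate acceptor beads (10 ug/mL final each) bridging L3MBTL1 (50 nM) and biotinylated K9-monomethylated H3(1-15) peptide (75 nM), after 30 min compound exposure at room temperature.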
# G9a block: inhibitors of human histone lysine methyltransferase G9a; Q96KQ7; G9a H3K9 monomethylation, AlphaScreen, 2 h; Potency, µM (top dose mostly 102 µM), for the others: top-dose activity, negative = inhibition, usual class: inhibitors; 350,000 tested, 8.8% active; AID 504332; further: on the % scale 0 is the no-effect control and ±100 the full control effect; nearly all actives have a fitted effect of over 75% in size
# Target sequence (Q96KQ7 913-1193 limits assumed): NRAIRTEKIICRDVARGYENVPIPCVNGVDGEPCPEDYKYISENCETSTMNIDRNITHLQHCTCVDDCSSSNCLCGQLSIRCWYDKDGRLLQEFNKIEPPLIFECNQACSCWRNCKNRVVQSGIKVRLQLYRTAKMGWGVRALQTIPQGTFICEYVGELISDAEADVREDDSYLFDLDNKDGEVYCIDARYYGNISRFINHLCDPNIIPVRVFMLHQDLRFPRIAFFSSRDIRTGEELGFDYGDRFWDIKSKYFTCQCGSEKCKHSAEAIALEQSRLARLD
#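 Chemiluminescent proximity detection of H3K9 monomethylation, read after 10 min bead incubation in the dark. Reaction: 20 nM G9a, 500 nM biotin-H3K9 peptide, 20 uM SAM cofactor, 2 h, room temperature, following 15 min enzyme-compound preincubation.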
# HP1b binding inh: inhibitors of HP1-beta chromodomain binding to methylated histone tails. 390,000 tested, 0.56% active. AlphaScreen HP1-beta / biotin-H3K9me3 peptide binding. P83916. Potency, µM (top dose mostly 114 µM), for the others: top-dose activity change, negative = inhibition, actives largely listed as inhibitors; further: nearly all actives have a fitted effect of over 70% in size
# Target sequence (P83916 whole entry, looked up): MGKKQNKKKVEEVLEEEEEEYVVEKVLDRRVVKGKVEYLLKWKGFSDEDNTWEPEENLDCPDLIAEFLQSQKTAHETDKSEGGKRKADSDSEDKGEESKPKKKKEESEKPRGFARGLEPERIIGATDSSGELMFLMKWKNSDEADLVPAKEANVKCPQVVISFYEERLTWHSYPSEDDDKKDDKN
#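 HP1-beta protein (50 nM final) preincubated 30 min at room temperature with biotinylated H3(1-18)K9me3 peptide (50 nM) in PBS pH 7.4, 0.01% Tween-20, then compound added for 30 min. AlphaScreen streptavidin donor/nickel chelate acceptor beads (10 ug/mL final), 30 min dark, luminescence read.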
# BAZ2B inh: blocks human BAZ2B. Q9UIF8. 360,000 tested, 4.4% active. Potency, µM (top dose mostly 114 µM), for inactives: at the highest dose activity change, negative = inhibition, most hits filed as inhibitors. AlphaScreen BAZ2B-H3K14Ac peptide displacement; further: on the % scale 0 is the no-effect control and ±100 the full control effect; nearly all actives have a fitted effect of over 60% in size
#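 Inhibition is scored as reduced AlphaScreen emission. The BAZ2B/b-H3(5-23)K14Ac complex (50 nM each) in PBS pH 7.4, 0.01% Tween-20 meets compound (up to 110 uM) for 30 min at RT before bead addition.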
# JMJD2A Tudor: JMJD2A Tudor domain (human) inhibition; AID 504339; O75164; 390,000 tested, 4.4% active; AlphaScreen JMJD2A-Tudor / H3K4me3 peptide binding; Potency, µM (series often up to 114 µM), inactives show at the highest dose activity change, negative = inhibition, most hits filed as inhibitors; further: on the % scale 0 is the no-effect control and ±100 the full control effect; nearly all actives have a fitted effect of over 50% in size
# Sfp inh: inhibitors of Bacillus subtilis Sfp phosphopantetheinyl transferase. Potency, µM, for inactives: largest response in the series, negative = inhibition, actives largely listed as inhibitors. Q9F4F7. 310,000 tested, 3.5% active. Biochemical Sfp PPTase activity, qHTS;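 further: the enzyme is Sfp with the accession as filed and its product quenches rhodamine fluorescence; 0% = enzyme reaction without inhibitor and -100% = no enzyme wells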
#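 Buffer: 50 mM Hepes-Na pH 7.6, 10 mM MgCl2, 0.01% Nonidet P-40, 0.01% BSA. Enzyme 15 nM, pre-exposed to compound 15 min; substrates then added and fluorescence change tracked over 30 min.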
# An asterisk follows results filed as active; ? = inconclusive; nt = no result shown; [ ] = dose if it differs, or a comment. This is a sample that favours compounds with a hit; in the whole collection about 12% have one here. The call rests on the fitted dose curve; in most records, active means well fitted curve in the direction sought with a large enough effect; inconclusive means small, poorly fitted or top-dose-only effect, or another doubt; inactive means no such curve, though single readings can be large; an effect the other way counts as inactive or inconclusive. Potency means the concentration at half of the fitted maximal effect.
SMILES,L3MBTL1 block,G9a block,HP1b binding inh,BAZ2B inh,JMJD2A Tudor,Sfp inh
CO[C@@H](C(C)C)[C@@H](C)[C@@H]1OC(=O)C[C@@H]1O,nt,nt,nt,nt,nt,-4%
c1ccc(-c2ccc(-c3nccc4ccccc34)[nH]2)cc1,26%,?,nt,?,nt,50µM*
COc1ccc(N2CCN(CC(O)COc3ccc(C)c(C)c3)CC2)cc1 (centres undefined),nt,32µM*,?,45µM*,56µM*,-1%
COc1ccc2c([N+](=O)[O-])c(Cl)[nH]c2c1,-9%,25µM*,?,79µM*,56µM*,-12%
O=C(Nc1ccc2c(c1)CCC2)c1ncoc1-c1ccccc1F,nt,47%,14%,13%,-15%,28%
Cc1ccc(-n2nc3ccc(NC(=O)c4ccc5c(c4)OCO5)cc3n2)cc1,13%,71µM*,17%,-6%,-14%,3%
CN1C(=O)C(CC(=O)Nc2ccc(F)cc2)N(Cc2ccco2)C1=S (centres undefined),-5%,nt,-17%,-9%,-33%,-7%
C=CCN1C(=O)NC(c2ccc(OC)cc2)(C(F)(F)F)S/C1=C(\C#N)c1nnc(N2CCOCC2)n1-c1ccccc1 (centres undefined),-14%,17%,11%,-28%,-15%,7%
Cc1cccc(OCC(=O)Nc2cc(Cl)ccc2-n2cncn2)c1C,2%,?,6%,-6%,-14%,nt
CC(C)CN(C(=O)c1cc2ccccc2o1)c1c(N)n(CC(C)C)c(=O)[nH]c1=O,?,50µM*,25%,9%,0%,11%
CC(=O)NS(=O)(=O)c1ccc(NC(=O)c2ccc3c(c2)NC(=O)CS3)cc1,4%,nt,-13%,nt,-21%,nt
CC(=O)c1cc(CN2CCC(N3CCC(C(=O)NC(C)C)CC3)CC2)cs1,1%,3%,44%,-1%,-2%,19%
COCCN1CCn2c(nc3cc(NC(C)=O)ccc32)C1,nt,35µM*,40%,-15%,-18%,9%
CCOc1ccc(NS(=O)(=O)c2ccc3[nH]c4c(c3c2)CCCCC4)cc1,nt,?,-14%,-27%[57.1 µM],28µM*,nt
Cc1ccc(CNCCNCCO)s1,0%,40µM*,46%,-36%,-6%,3%
COc1cc(/C=C/[N+](=O)[O-])ccc1OC(=O)c1cc2ccccc2oc1=O,-7%,nt,47%,?,-17%,3.5µM*
COC(=O)Cn1cc(/C=C/c2cc[n+](C)cc2)c2ccccc21,-5%,45µM*,11%,45µM*,?,7%
NC(=S)N/N=C\c1c(OCc2ccccc2Cl)ccc2ccccc12,-26%,-43%,2%,?,?,22%
COc1cccc(NCc2ccc([N+](=O)[O-])s2)c1,-2%,13µM*,?,?,?,-24%
O=C(Nc1cccnc1)c1cc2c(ccc3ccccc32)o1,nt,?,11%,79µM*,56µM*,-11%
COc1cc(C(=O)Nc2ccc(C#N)cc2)c([N+](=O)[O-])cc1OC,nt,-50%,19%,-1%,-24%,21%
COc1ccc(Cl)cc1NC(=O)CN1CCc2ccccc21,-12%,22µM*,27%,?,-26%,-7%
COc1cc(/C=N/NS(=O)(=O)c2ccc(C)c([N+](=O)[O-])c2)cc([N+](=O)[O-])c1O,-16%,40µM*,-6%,50µM*,-24%,-16%
CC1CCN(S(=O)(=O)c2ccc([N+](=O)[O-])cc2)CC1,4%[2.29 µM],-1%[0.501 µM],22%,-22%,-23%,11%
Cc1ccc(NNC(=O)c2cc(C(C)(C)C)nn2Cc2ccccc2)cc1,-21%,3.5µM*,?,0%,71µM*,9%
SMILES,L3MBTL1 block,G9a block,HP1b binding inh,BAZ2B inh,JMJD2A Tudor,Sfp inh
COc1ccc(CN(C)CC(O)COc2ccc(-c3ccccc3)cc2)cc1OC (centres undefined),nt,40µM*,50µM*,79µM*,35µM*,-13%
Cc1ccc(/C(O)=C2\C(=O)C(=O)N(c3cc(C)on3)C2c2cccc(Br)c2)cc1 (centres undefined),44%,26%[59 µM],8%,21%,-18%,?
O=C(CSc1nc2cc(Cl)ccc2s1)N1CCN(C(=O)c2ccco2)CC1,-3%,45µM*,20%,-9%,-20%,-25%
COc1ccc(N=C2SC(CC(=O)Nc3ccccc3)C(=O)N2Cc2ccccn2)cc1 (centres undefined),-30%,50µM*,27%,?,-33%,-14%
OC(CNCc1ccccc1)COc1ccccc1 (centres undefined),7%,7%[2.33 µM],34%,3%,-16%,nt
COc1ccc(-c2oc(NC(=O)CCl)c(C#N)c2-c2ccc(OC)cc2)cc1,nt,50µM*,-18%,50µM*,?,-2%
CCn1c(CCNC(=O)c2ccc(Cl)cc2)nnc1SCC(=O)NC1CCCC1,-7%,35%[12.7 µM],30%,-7%,-6%,-6%
COCCn1c(-c2ccc(OC)cc2)cnc1N,0%,?,-6%,?,?,4%
COc1ccccc1OCCOCCOc1ccc(C)cc1[N+](=O)[O-],-1%,3%[59 µM],29%,5%,-19%,0%
COc1cc(C(=S)N2CCC(C(N)=O)CC2)ccc1O,9%,?,-17%,6%,-3%[11.4 µM],20µM*
Cc1cccc(NC(=O)CC2(CC(=O)O)CCCC2)c1,nt,20%,19%,9%,-5%,16%
COCC(=O)N1CCC2(CC1)CN(c1ccc(-c3ccccc3)cc1)C2,nt,0%[12.7 µM],nt,nt,nt,5%
CC12CC3CC(C)(C1)CC(C(=O)N1CCN(C(=O)c4ccco4)CC1)(C3)C2,nt,?,15%[57 µM],-36%,0%,-1%
Cc1nc2cc(NC(=O)Nc3nccs3)ccc2n1C,nt,-38%[12.7 µM],12%,4%,-3%,?
CCNc1ccc(S(=O)(=O)N(C)C)cc1NCC(=O)Nc1ccc(F)c(Cl)c1,-3%,50µM*,?,?,?,-2%
COC(=O)c1ccc(NC(=S)NC(=O)c2c(Cl)cnn2C)cc1,-41%,?,10%,-28%,-12%,50µM*
COc1ccc(NC(=O)Cn2cnc3ccc(S(=O)(=O)N4CCC(C)CC4)cc3c2=O)c(OC)c1,nt,-27%[59 µM],14%,-15%,-4%,nt
COc1ccc(CCN(C)C/C=C/c2ccccc2)cc1OC,0%,50µM*,?,?,28µM*,-13%
CC(C)C(=O)N1CCc2cc(-c3csc(N)n3)ccc21,nt,?,-22%,?,-23%,40µM*
COc1ccc2c(c1)c(N1CCCC1=O)c(C(=O)Nc1ccc(Cl)cc1C)n2C,nt,4%[59 µM],32%,-16%,-13%,nt
COc1cc2c(cc1OC)/C(=C/C(=O)c1ccccc1)NCC2,nt,?,-17%,?,?,-4%
CCNc1ncc2nc(-c3cn(C)c4ccccc34)c(=O)n(Cc3ccc(F)cc3)c2n1,nt,-9%[0.501 µM],nt,nt,nt,7%
